Results filed as inconclusive are left out. Unmarked numbers belong to inactive results. The source made the active and inactive calls. Unless noted, the call rests on the fitted dose curve; in most records, active means well fitted curve in the direction sought with a large enough effect in the repeat runs; inconclusive means weak or mixed curves; inactive means no such curve, though single readings can be large; an effect the other way counts as inactive or inconclusive.

Assay [1] can be described thus: qHTS assay to identify small molecule agonists of the vitamin D receptor (VDR) signaling pathway - cell viability counter screen (AID 743224). Further: series mostly up to about 63 µM; nearly all actives have a fitted effect of over 50% in size. The gist of the method:
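Counter screen for cytotoxicity: VDR-bla cells at 2,000 cells/well, 16 h compound exposure, then CellTiter-Glo luminescence after the beta-lactamase measurement.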
For orientation: qHTS replaces the single test concentration by a dilution series.

A short description of assay [2]: qHTS assay to identify small molecule antagonists of the vitamin D receptor (VDR) signaling pathway - cell viability counter screen (AID 743225). Further: nearly all actives have a fitted effect of over 50% in size. The gist of the method: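 Cytotoxicity toward the VDR-bla HEK 293T line was scored by ATP-based CellTiter-Glo luminescence, read in the wells already used for the beta-lactamase readout after 16 h compound treatment under 3 nM 1-alpha,25-dihydroxyvitamin D3 stimulation.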

The nature of assay [3]: qHTS assay to identify small molecule agonists of the NFkB signaling pathway (AID 1159509; active means well fitted curve in the direction sought with a large enough effect in the signal ratio in the repeat runs, not every such curve was filed as active; the % refers to the signal ratio; further: series mostly up to about 61 µM). The gist of the method:
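Beta-lactamase reporter assay run in quantitative high-throughput format on an NF-kB-responsive ME-180 line, with 5 hr compound treatment and a FRET-based blue/green fluorescence readout.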

The nature of assay [4]: qHTS assay to identify small molecule agonists of the NFkB signaling pathway - cell viability counter screen (AID 1159515; calls by dose curve; further: series mostly up to about 61 µM; nearly all actives have a fitted effect of over 55% in size). The gist of the method:
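Counter screen run alongside the NFkB-bla agonist assay: ME-180 reporter cells exposed to compounds for 5 hr, then lysed with CellTiter-Glo in the same wells. Luminescence, read after 30 min, reflects viable cells.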

Assay [5] is described as follows: qHTS assay to identify small molecule agonists of the endoplasmic reticulum stress response signaling pathway (AID 1159516; active means well fitted activation curve with a large enough effect in the signal ratio in the repeat runs, not every such curve was filed as active; the % refers to the signal ratio). The gist of the method: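 For this screen, HeLa cells stably carrying beta-lactamase under the ER stress response element received test compounds, positive controls or DMSO for 5 hr at 37 C; B/G FRET substrate was then added and dual-wavelength emission recorded.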

Assay [6] is described as follows: qHTS assay to identify small molecule agonists of the endoplasmic reticulum stress response signaling pathway - cell viability counter screen (AID 1159517; calls by dose curve; further: series mostly up to about 61 µM; nearly all actives have a fitted effect of over 50% in size). The gist of the method:
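Cytotoxicity of test compounds toward ESRE-bla HeLa cells was assessed after 5 hr exposure. The luminescent CellTiter-Glo signal was measured 30 min after reagent addition.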

Assay [7] in a line: qHTS assay to identify small molecule antagonists of the retinoid-related orphan receptor gamma (ROR-gamma) signaling pathway - cell viability counter screen (AID 1159520). Further: nearly all actives have a fitted effect of over 50% in size. The gist of the method:
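Tet-on ROR gamma CHO cells (1,000/well) were plated 4 hr, given compounds in DMSO for 2 hr at 37 C, then induced with 1 uM final doxycycline for 16 hr. Viability was read as ATP by CellTiter-Glo luminescence after 30 min.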

The target of assay [8] is Nuclear receptor ROR-gamma (Homo sapiens) (UniProt P51449). Put plainly: qHTS assay to identify small molecule antagonists of the retinoid-related orphan receptor gamma (ROR-gamma) signaling pathway (AID 1159521). Summed up:
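Readout: ONE-Glo luciferase luminescence, 30 min at room temperature. System: Tet-on RORγ CHO, RORE-LUC. Sequence: compound 2 h, doxycycline 1 uM final, 16 h at 37 C.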

Assay [9] is described as follows: qHTS assay to identify small molecule agonists of the AP-1 signaling pathway - cell viability counter screen (AID 1159525; calls by dose curve; further: nearly all actives have a fitted effect of over 55% in size). Summed up:
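Each titration point was normalised to DMSO and tetra n-octyl ammonium bromide controls. The read was Cell Titer Glo luminescence after 30 min at RT, following 5 h compound exposure of ME-180 AP-1-bla cells at 37 °C.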

Assay [10] in a line: qHTS assay to identify small molecule agonists of the AP-1 signaling pathway (AID 1159526; calls by dose curve).
A short description of assay [11]: qHTS assay to identify small molecule agonists of the RXR signaling pathway - cell viability counter screen (AID 1159529). Summed up:
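Tox21 10K compounds were tested for cytotoxicity against GeneBLAzer RXR-alpha HEK 293T cells grown in 2% charcoal-stripped FBS. Exposure lasted 16 hr at 37 C, 5% CO2; viability read by CellTiter-Glo luminescence.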

Assay [12] can be described thus: qHTS assay to identify small molecule antagonists of the retinoid acid receptor (RAR) signaling pathway - cell viability counter screen (AID 1159551). Further: nearly all actives have a fitted effect of over 35% in size. The gist of the method: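 Measured by luminescent ATP detection, viability reflects C3RL4 cells treated 6 h at 37 C with test chemicals in the presence of 1 uM (final) retinol.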
In assay [13] the target is Retinoic acid receptor RXR-alpha (Homo sapiens) (UniProt P19793). Briefly: qHTS assay to identify small molecule agonists of the RXR signaling pathway (AID 1159527; calls by dose curve; further: nearly all actives have a fitted effect of over 35% in size). The gist of the method:
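Reporter activation is measured as beta-lactamase activity via FRET substrate cleavage (emission 460/530 nm) in HEK 293T cells expressing an RXR-alpha-driven bla construct, following 16 hr compound exposure at 37 C.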

A short description of assay [14]: qHTS assay to identify small molecule antagonists of the retinoic acid receptor (RAR) signaling pathway (AID 1159552; further: nearly all actives have a fitted effect of over 50% in size). The gist of the method:
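Overnight-plated C3RL4 reporter cells get compound, then retinol to 1 uM final; plates sit 6 hr at 37 C, 5% CO2. A luciferase reagent is added and light output recorded after 30 min at room temperature.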

The nature of assay [15]: qHTS assay to identify small molecule agonists of the retinoic acid receptor (RAR) signaling pathway (AID 1159553). Further: potency means the concentration at half of the fitted maximal effect. The gist of the method: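 6 hr compound exposure (DMSO vehicle) of overnight-plated C3RL4 RARE-luc cells at 37 C; luminescence quantified after 30 min RT with luciferase reagent.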

Chain of Retinoic acid receptor RXR-alpha (Homo sapiens) (P19793 whole entry, looked up): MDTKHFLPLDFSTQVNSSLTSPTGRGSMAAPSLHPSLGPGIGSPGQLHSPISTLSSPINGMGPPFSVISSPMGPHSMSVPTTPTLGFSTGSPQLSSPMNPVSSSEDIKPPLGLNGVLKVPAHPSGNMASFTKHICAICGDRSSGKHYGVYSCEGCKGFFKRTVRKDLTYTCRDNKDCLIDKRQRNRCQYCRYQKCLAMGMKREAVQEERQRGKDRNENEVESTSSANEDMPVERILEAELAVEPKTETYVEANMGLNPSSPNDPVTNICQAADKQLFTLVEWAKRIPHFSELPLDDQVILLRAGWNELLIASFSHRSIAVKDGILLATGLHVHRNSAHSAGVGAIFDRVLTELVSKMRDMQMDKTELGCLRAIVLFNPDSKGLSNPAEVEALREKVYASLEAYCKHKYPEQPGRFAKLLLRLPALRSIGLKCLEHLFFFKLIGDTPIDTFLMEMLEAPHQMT

With `CCOP(=O)(OCC)OP(=O)(OCC)OCC`, the Potency result in assay [1], in [6], in assay [7], in assay [8], in assay [9] and in assay [11] was “inactive” throughout. Moreover, the Potency entry in assay [12] is “inactive”. Further, the call in assay [2], in [3], in assay [4], in assay [5] and in [10] was inactive.

As for `Nc1c(Br)cc([N+](=O)[O-])cc1[N+](=O)[O-]`, the Potency result in assay [1], in [6], in assay [7], in assay [8], in [9] and in [13] was “inactive” throughout. For the same compound, the Potency entry in assay [11], in assay [14] and in assay [15] was “inactive” in each case. Moreover, the call in assay [2], in assay [3], in assay [4], in [5] and in assay [10] was inactive.

Regarding `C[C@]1(O)CC[C@H]2[C@@H]3CCC4=CC(=O)CC[C@]4(C)[C@@]3(F)[C@@H](O)C[C@@]21C`, the Potency entry in assay [1], in assay [6], in assay [7], in assay [8], in [9] and in assay [11] was “inactive” throughout. For the same compound, the Potency result in assay [12] was “inactive”. In addition, the call in [2], in assay [3], in assay [4], in assay [5] and in assay [10] was inactive.

For `CC1CCCCC1NC(=O)Nc1ccccc1` (stereo not given), the Potency result in [1], in assay [6], in assay [7], in assay [8], in assay [9] and in [11] was “inactive” throughout. For the same compound, the Potency result in [12] is “inactive”. The compound was called inactive in assay [2], in assay [3], in assay [4], in [5] and in assay [10].

For `CC(C)(C)OC(=O)c1ncn2c1[C@@H]1CCCN1C(=O)c1c(Br)cccc1-2`, the Potency result in assay [1], in assay [6], in [7], in assay [8], in assay [9] and in assay [11] was “inactive” throughout. Further, the Potency entry in assay [12], in assay [14] and in assay [15] was “inactive” each time. Also, the result in assay [3], in [4], in [5] and in assay [10] was inactive.

Consider `CCOC(=O)N(C)C(=O)CSP(=S)(OCC)OCC`, for which the Potency result in assay [1], in [6], in assay [7], in assay [8], in assay [9] and in assay [11] was “inactive” in each case. Further, the Potency entry in assay [12] is “inactive”. Further, the outcome in assay [3], in assay [4], in assay [5] and in [10] was inactive.

As to `O=[N+]([O-])c1cccc2c([N+](=O)[O-])cccc12`, the Potency entry in assay [1], in assay [6], in assay [7], in [8], in assay [9] and in assay [11] was “inactive” throughout. Moreover, the Potency entry in assay [12] and in assay [15] was “inactive” throughout. In addition, the compound was called inactive in assay [2], in assay [3], in assay [4], in assay [5] and in [10].

For `CCS(=O)(=O)CCSP(=O)(OC)OC`, the Potency entry in assay [1], in [6], in [7], in assay [8], in assay [9] and in assay [11] was “inactive” in each case. For the same compound, the Potency entry in [12], in [14] and in [15] was “inactive” in each case. The call in assay [2], in [3], in assay [4], in assay [5] and in [10] was inactive.

As to `N#Cc1ccncc1`, the Potency result in assay [1], in assay [6], in [7], in [8], in [9] and in [11] was “inactive” in each case. For the same compound, the Potency entry in [12] and in assay [15] was “inactive” each time. The compound was classed as inactive in assay [2], in assay [3], in assay [4], in assay [5] and in assay [10].

Consider `O=[N+]([O-])c1ccc2c3c(cccc13)CC2`, for which the Potency entry in assay [1], in assay [6], in assay [7], in assay [8], in assay [9] and in [11] was “inactive” in each case. Besides, the Potency result in [12], in assay [14] and in assay [15] was “inactive” throughout. Besides, the compound was called inactive in assay [2], in assay [3], in [4], in [5] and in [10].

For `O=CNC(N1CCN(C(NC=O)C(Cl)(Cl)Cl)CC1)C(Cl)(Cl)Cl` (stereo not given), the Potency result in assay [1], in [6], in assay [7], in [8], in assay [9] and in assay [11] was “inactive” in each case. In assay [12], the Potency entry was “inactive”. Also, the compound was classed as inactive in assay [2], in [3], in assay [4], in assay [5] and in assay [10].

With `COc1cc(C[C@@H](C)N)c(OC)cc1C`, the Potency entry in assay [1], in [6], in assay [7], in assay [8], in [9] and in assay [11] was “inactive” each time. The Potency entry in [12] is “inactive”. In addition, the result in assay [2], in [3], in [4], in [5] and in [10] was inactive.

For `N#CCBr`, the Potency entry in assay [1], in assay [6], in [7], in assay [8], in [9] and in assay [11] was “inactive” each time. In assay [12], the Potency entry was “inactive”. Besides, the result in [3], in [4], in [5] and in assay [10] was inactive.

For the compound `C(CCOCC1CO1)COCC1CO1` (stereo not given), the Potency entry in assay [1], in assay [6], in assay [7], in [8], in [9] and in assay [13] was “inactive” throughout. Also, the Potency entry in assay [12] and in assay [15] was “inactive” in each case. Moreover, the outcome in [2], in assay [3], in assay [4], in assay [5] and in [10] was inactive.

With `CC(COc1ccc(Oc2ccccc2)cc1)Oc1ccccn1` (stereo not given), the Potency result in assay [1], in [6], in assay [7], in assay [8], in assay [9] and in assay [11] was “inactive” in each case. Also, the Potency entry in assay [12] and in assay [14] was “inactive” in each case. In addition, the result in assay [3], in [4], in assay [5] and in [10] was inactive. Moreover, in assay [15], the Potency is 13.7 µM (active).

Turning to `CCOP(=S)(OCC)SCSc1ccc(Cl)cc1`, the Potency entry in assay [1], in assay [6], in assay [7], in [8], in [9] and in assay [11] was “inactive” throughout. For the same compound, the Potency entry in assay [12] and in [15] was “inactive” throughout. The compound was classed as inactive in [3], in assay [4], in assay [5] and in assay [10].

On to `ClCCOCOCCCl`, for which the Potency entry in [1], in [6], in assay [7], in assay [8], in assay [9] and in [13] was “inactive” throughout. For the same compound, the Potency result in assay [12], in assay [14] and in assay [15] was “inactive” throughout. Also, the compound was classed as inactive in [2], in assay [3], in [4], in assay [5] and in [10].

Take `CN1C(=S)CN=C(c2ccccc2)c2cc(Cl)ccc21`: the Potency result in assay [1], in assay [6], in assay [7], in assay [8], in assay [9] and in [11] was “inactive” throughout. Besides, the Potency result in [12], in [14] and in assay [15] was “inactive” in each case. Besides, the compound was called inactive in assay [2], in assay [3], in assay [4], in assay [5] and in [10].

As for `CC(C1CC1)C(O)(Cn1cncn1)c1ccc(Cl)cc1` (stereo not given), the Potency entry in assay [1], in assay [6], in [7], in assay [8], in [9] and in assay [11] was “inactive” in each case. Moreover, the Potency result in assay [12], in [14] and in assay [15] was “inactive” throughout. The outcome in [3], in assay [4], in assay [5] and in assay [10] was inactive.

For the compound `CCC#N`, the Potency result in assay [1], in [6], in assay [7], in assay [8], in [9] and in [11] was “inactive” each time. Further, the Potency entry in assay [12] and in assay [15] was “inactive” in each case. Besides, the outcome in assay [2], in assay [3], in assay [4], in assay [5] and in [10] was inactive.

The values are drawn from PubChem BioAssay (Tox21).
